# Assay outcomes: PubChem, National Center for Advancing Translational Sciences (NCATS)
# FMDV antiviral = High Throughput Screening for Foot and Mouth Disease Virus Antivirals; FMDV antiviral cell-based qHTS; AID 1159524, 2015; actives 1.2% (n = 410,000); Potency, µM (highest dose often 57.9 µM), actives largely listed as inhibitors; calls by dose curve; tested in HEK293T cells; further: read-out not given here; nearly all actives have a fitted effect of over 45% in size
# HCV inhibitor = qHTS Assay for Inhibitors of Hepatitis C Virus (HCV); Potency, µM (titrated, usually from 41.8 µM), actives largely listed as inhibitors; Huh7.5.1 HCVcc-Cre infection, luciferase reporter, 44 h; AID 651820, 2012; actives 3.4% (n = 340,000)
#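 Compounds are dispensed onto cells plated 4 h earlier at 1,000 per well, with HCVcc-Cre virus (about 0.5 moi) added next. Following 44 h of culture, luminescent signal is measured for 15 sec after 15 min with substrate at room temperature.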
# Sm TGR inh = qHTS Assay for the Inhibitors of Schistosoma Mansoni Peroxiredoxins; purified TGR, DTNB reduction, TNB absorbance 405 nm; Schistosoma mansoni thioredoxin glutathione reductase (TGR), Q962Y6; Potency, µM (series often up to 114 µM), usual class: inhibitors; actives 3% (n = 360,000); AID 485364, 2010; further: nearly all actives have a fitted effect of over 60% in size
#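 First, TGR (20 nM dispensed) and NADPH were mixed with compound. Second, a 15 min room-temperature incubation followed. Third, further NADPH and then DTNB were added to start the reaction. Finally, TNB absorbance was monitored kinetically.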
# Vaccinia Venus = qHTS for Stage-Specific Inhibitors of Vaccinia Orthopoxvirus: Venus Reporter Primary qHTS; AID 720580, 2013; Potency, µM (series often up to 36.5 µM), hits mostly inhibitors; actives 0.46% (n = 330,000); Vaccinia virus Venus reporter expression, fluorescence; calls by dose curve; tested in A549 cells; further: nearly all actives have a fitted effect of over 30% in size
# Vaccinia mCherry = qHTS for Stage-Specific Inhibitors of Vaccinia Orthopoxvirus: mCherry Reporter Primary qHTS. Vaccinia virus mCherry reporter infection, fluorescence. actives 0.63% (n = 310,000). AID 720579, 2013. Potency, µM (titrated, usually from 36.5 µM), usual class: inhibitors; calls by dose curve; tested in A549 cells; further: nearly all actives have a fitted effect of over 35% in size
# HCMV inh = qHTS Assay for inhibitors of the human cytomegalovirus (HCMV). HFF cells, HCMV-luciferase reporter, 72 h; active compounds read low. activity change, negative = inhibition, % at 57.5 µM. actives 4.5% (n = 410,000); in the data active means activity change below about -60%; inconclusive means no clear call, values can overlap the other calls; inactive means above about -39%
#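 Cell-based, HFFs, 1000 cells/well, 16 h 37C; cpds in DMSO + HCMV-luc, MOI 1 PFU/cell; 72 h 37C; OneGlo luminescence after 5 min RT; norm. to buffer vs Salinomycin 10uM.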
# A number is an active result; i = inactive; ? = inconclusive; nt = no result given; ! = a repeat was not active. A selection: hits, their analogues and other compounds. The true share with any hit is near 9.3%. Unless noted, the call rests on the fitted dose curve; in most records, active means well fitted curve in the direction sought with a large enough effect; inconclusive means small, poorly fitted or top-dose-only effect, or another doubt; inactive means no such curve, though single readings can be large; an effect the other way counts as inactive or inconclusive.
SMILES,FMDV antiviral,HCV inhibitor,Sm TGR inh,Vaccinia Venus,Vaccinia mCherry,HCMV inh
FC(F)(F)c1ccccc1CN1CCC(Cc2ccccc2)CC1,i,i,i,i,i,i
COCCNc1nc2cc(-c3ccccc3)sc2c(=O)n1C,i,nt,nt,i,i,i
CC(C)c1ccc2nc3sc(C(=O)N4CCc5ccccc5C4)c(N)c3cc2c1,i,10µM,i,i,?,i
CCCCN(C)C(=O)c1sc(=O)n(Cc2c(C)cccc2C)c1C,i,nt,nt,i,i,-61.2
Cc1c(C(C)(C)C)c(C=S)n2ccccc12,i,i,2.24µM,nt,nt,i
COc1ccc(N2CCN(S(=O)(=O)c3cc(C)ccc3OC)CC2)cc1,i,2.82µM,i,i,?,i
Cc1cccc(N/C(N)=N/c2nc(C(F)(F)F)cc(=O)[nH]2)c1C,i,i,i,i,i,-104
CCOC(=O)Nc1ccc2c(c1)ncn2C1CCCCC1,nt,i,i,i,i,?
CCOC(=O)c1c(NC(=O)c2cc3nc(-c4ccc(OC)cc4)cc(C(F)(F)F)n3n2)sc(C)c1C,i,nt,i,i,i,i
Cc1cc(C)c2cc(CN(CCN3CCCC3)C(=O)Nc3ccc(F)cc3)c(=O)[nH]c2c1,i,?,i,i,nt,i
COc1ccccc1N1CCN(CC(O)c2c(C)[nH]c3ccccc23)CC1 (stereo unspecified),i,i,15.8µM,nt,nt,?
CCSc1nc(N)c(C#N)c(-c2ccccc2Cl)c1C#N,i,i,i,nt,nt,-63
O=C1CC(c2ccco2)CC2=C1C=Nc1ccccc1N2 (stereo unspecified),?,i,39.8µM,nt,nt,?
COc1ccc(C(=O)N/N=C(/C)c2cccc(NC(=O)c3ccccc3F)c2)cc1,i,?,i,i,i,i
N#Cc1ccccc1NC(=O)COC(=O)C1CCN(C(=O)c2ccc(Cl)cc2)CC1,i,i,i,nt,nt,i
Cn1nc(OCCOc2ccccc2)ccc1=O,i,i,i,i,nt,i
Cc1nc2nc(SCC(=O)NCc3ccccc3)nn2c(C)c1Cc1ccccc1,i,nt,i,i,i,i
COc1ccc(/C=N/Nc2nccnc2Cl)c(OC)c1,i,i,nt,i,i,i
CCOC(=O)c1c(-c2ccc(C)o2)csc1NC(=O)CSc1nnnn1-c1ccccc1,nt,1.8µM,5.6µM,i,i,i
Cn1nnnc1SCC(=O)NCc1ccco1,i,i,i,nt,nt,i
CN(C)c1ccc(C(CC(=O)O)NC(=O)c2ccc(Cl)cc2)cc1 (stereo unspecified),i,i,31.6µM,i,nt,i
C=CCN(c1ccccc1)S(=O)(=O)c1cccc(C(=O)Nc2ccc(N3CCOCC3)cc2)c1,22.4µM,7.08µM,i,?,?,?
O=C1C2C3C=CC(CC3)C2C(=O)N1c1ccc(F)cc1 (stereo unspecified),i,i,i,i,i,i
CN1C(=S)N(c2cccnc2)C(=O)/C1=C\c1ccc(N(C)C)cc1,?,i,i,i,?,-63.7
COC(=O)c1cc(NC(=O)Nc2cccc(Cl)c2)ccc1Cl,nt,10µM,i,?,?,-99.0
SMILES,FMDV antiviral,HCV inhibitor,Sm TGR inh,Vaccinia Venus,Vaccinia mCherry,HCMV inh
CCCCCCC(=O)N(O)C1CC(=O)N(c2ccc(C)cc2)C1=O (stereo unspecified),i,i,0.56µM,nt,nt,i
Fc1cccc(NCCc2c[nH]c3ccccc23)n1,i,?,i,?,i,i
O=C(C(Cl)Cl)N1CCN(Cc2ccc3c(c2)OCO3)CC1,i,?,i,nt,nt,-74
Cc1nc(N2CCCCCC2)c2ccccc2n1,i,10µM,i,nt,nt,?
COCCOC(=O)C1=C(C)NC(=O)NC1c1c(Cl)nc2c(C)cccn2c1=O (stereo unspecified),nt,i,i,nt,nt,nt
CC(C)n1c(-c2ccco2)csc1=Nc1cccnc1,25.1µM,?,i,i,?,-79.5
Nc1ccc(-n2c(N)c(C(=O)NCc3ccc4c(c3)OCO4)c3nc4ccccc4nc32)cc1,?,2.5µM,nt,i,?,i
Cc1cccc(N2CCN(C(=O)C3CC(=O)N(C4CCCC4)C3)CC2)c1C (stereo unspecified),?,?,i,i,i,-63.0
O=C(CSc1nc(-c2ccccc2)cc(C(F)(F)F)n1)NCc1ccco1,nt,?,i,i,i,i
CN(Cc1cccc(-c2ccncc2)c1)C(=O)Oc1ccccc1Cl,20µM,nt,nt,i,i,nt
O=C1[C@@H]2[C@H](C(=O)N1Cc1ccco1)[C@H]1C=C[C@@H]2C1,i,i,50.1µM,i,i,i
COc1ccccc1S(=O)(=O)N1CCC(C(=O)O)(c2ccccc2)CC1,i,i,i,i,i,i
CCN(CC)CCCC(C)Nc1c2ccc(Cl)cc2nc2ccc(OC)cc12 (stereo unspecified),i,nt,?,?,i,nt
CCC(C)n1c(NC(=O)c2ccccc2)c(C#N)c2nc3ccccc3nc21 (stereo unspecified),11µM,?,i,?,nt,i
CC(=O)N1c2ccc(S(=O)(=O)N3CCC(C(=O)Nc4cc(C)ccn4)CC3)cc2CC1C (stereo unspecified),?,?,i,nt,nt,-69.1
COc1cccc(/C=N/Nc2ncnc3scc(-c4ccccc4)c23)c1O,i,?,i,?,2µM,-100
c1ccc2c(c1)[nH]c1c(N3CCC4(CC3)OCCO4)ncnc12,?,7.1µM,i,?,nt,nt
CCOC(=O)n1c(=O)oc2ccc(Cl)cc21,i,i,i,nt,nt,i
CCNC(=O)C1CCCN(C(=O)c2cccc3ccccc23)CC1 (stereo unspecified),i,nt,nt,i,i,i
Cc1onc(C(=O)/C=C/N(C)C)c1C(=O)Nc1nccs1,i,i,i,i,nt,i
O=C(OCC(=O)N1CCCC1)c1cc([N+](=O)[O-])ccc1Cl,10µM,i,i,i,i,i
CC1CC(C)CN(CCCNS(=O)(=O)c2ccc3c(c2)oc(=O)n3C)C1 (stereo unspecified),i,?,i,i,i,i
Cc1nc2ccccc2nc1CN1CCN(Cc2ccc(F)c(F)c2)C(CCO)C1 (stereo unspecified),i,i,14µM,i,i,i
COC(=O)c1ccccc1NC(=O)CNCCc1ccc(OC)c(OC)c1,i,i,i,i,i,i
CC(=O)Oc1cccc(N2C(=O)c3cccc4c([N+](=O)[O-])ccc(c34)C2=O)c1,i,?,i,nt,nt,-93.7
COCCn1c(SCC(=O)c2ccc3c(c2)OCCO3)nnc1-c1ccco1,i,i,i,nt,nt,i
Cn1nc(C(=O)NCc2ccc(F)cc2)c2ccccc2c1=O,i,i,i,nt,nt,i
NC(CSCc1ccccc1Cl)C(=O)O (stereo unspecified),i,i,15.8µM,nt,nt,i
CCN(CC)S(=O)(=O)c1ccc(Cl)c(NC(=O)COC(=O)c2cccn2C)c1,12.6µM,5.62µM,i,i,?,i
